Where “and” joins values, the source holds several entries; their conditions need not be identical. Identical values can stand only once. The whole screen tested about 5,500 compounds, of which about 2,000 (36%) were called active. Another 18% or so got no clear call; they are omitted. Rule as the data show it: active = normalized growth mostly below about 0.91 (no sharp cut-off); inconclusive = no clear call, values can overlap the other calls; inactive = mostly above about 0.92. The list shows a part of the results.
Assay: chemical genetic growth profiling, strain panel (AID 1159580);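 also: tested at 20 µM; growth read once vehicle control cultures reached saturation at 30 °C; 1 = growth at the plate median or of vehicle wells; lower values mean less growth of the strain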
Details: S. cerevisiae deletion strains, growth OD

Measured: normalized growth

C[C@@H]1C[C@@H]([C@H](O)CC2CC(=O)NC(=O)C2)C(=O)[C@@H](C)C1
active: locus YAL013W, strain DEP1, hits give low values 0.0595 | locus YAL021C, strain ccr4, hits give low values 0.0677 | locus YAL026C, strain drs2, hits give low values 0.0607 | locus YAL030W, strain snc1, hits give low values 0.0538 | locus YBL061C, strain skt5, hits give low values 0.0591 | locus YBR009C, strain hhf1, hits give low values 0.0595 | locus YBR021W, strain FUR4, hits give low values 0.0961 | locus YBR023C, strain chs3, hits give low values 0.0612 | locus YBR171W, strain sec66, hits give low values 0.075 | locus YBR229C, strain ROT2, hits give low values 0.031 | locus YBR231C, strain swc5, hits give low values 0.0623 | locus YBR279W, strain paf1, hits give low values 0.0578 | locus YCL011C, strain gbp2, hits give low values 0.0569 | locus YCL016C, strain dcc1, hits give low values 0.0627 | locus YCL029C, strain bik1, hits give low values 0.0585 | locus YCL069W, strain vba3, hits give low values 0.058 | locus YCR088W, strain abp1, hits give low values 0.0589 | locus YDL005C, strain med2, hits give low values 0.0714 | locus YDL035C, strain GPR1, hits give low values 0.0555 | locus YDL040C, strain nat1, hits give low values 0.0555 | locus YDL074C, strain BRE1, hits give low values 0.0968 | locus YDL101C, strain DUN1, hits give low values 0.0509 | locus YDL134C, strain PPH21, hits give low values 0.0498 | locus YDL185W, strain tfp1, hits give low values 0.0581 | locus YDL192W, strain arf1, hits give low values 0.0598 | locus YDR001C, strain nth1, hits give low values 0.0564 | locus YDR069C, strain doa4, hits give low values 0.0601 | locus YDR101C, strain arx1, hits give low values 0.0579 | locus YDR137W, strain rgp1, hits give low values 0.0878 | locus YDR150W, strain NUM1, hits give low values 0.0592 | locus YDR159W, strain sac3, hits give low values 0.0889 | locus YDR162C, strain NBP2, hits give low values 0.0524 | locus YDR195W, strain ref2 0.129 | locus YDR297W, strain sur2, hits give low values 0.0532 | locus YDR318W, strain mcm21, hits give low values 0.0664 | locus YDR334W, strain swr1, hits give low values 0.0608 | locus YDR335W, strain msn5, hits give low values 0.059 | locus YDR388W, hits give low values 0.0549 | locus YDR392W, strain spt3, hits give low values 0.0763 | locus YDR502C, strain sam2, hits give low values 0.061 | locus YEL003W, strain gim4, hits give low values 0.0527 | locus YEL037C, strain rad23, hits give low values 0.0554 | locus YEL061C, strain CIN8 (second series), hits give low values 0.0592 | locus YEL061C, strain CIN8, hits give low values 0.0496 | locus YER015W, strain faa2, hits give low values 0.0595 | locus YER016W, strain bim1, hits give low values 0.0609 | locus YER110C, hits give low values 0.0708 | locus YER111C, strain swi4, hits give low values 0.0709 | locus YER155C, strain BEM2 (second series), hits give low values 0.0899 | locus YER155C, strain BEM2, hits give low values 0.0629 | locus YER167W, strain BCK2, hits give low values 0.0564 | locus YFR010W, strain ubp6, hits give low values 0.0674 | locus YGL078C, strain dbp3, hits give low values 0.0553 | locus YGL086W, strain mad1, hits give low values 0.0574 | locus YGL167C, strain pmr1, hits give low values 0.0714 | locus YGL173C, strain kem1, hits give low values 0.0657 | locus YGL227W, strain vid30, hits give low values 0.06 | locus YGL240W, strain doc1, hits give low values 0.0796 | locus YGL248W, strain PDE1, hits give low values 0.0442 | locus YGL253W, strain hxk2, hits give low values 0.0535 | locus YGR078C, strain PAC10, hits give low values 0.0533 | locus YGR135W, strain pre9, hits give low values 0.0644 | locus YGR229C, strain SMI1, hits give low values 0.0652 | locus YGR252W, strain gcn5, hits give low values 0.175 | locus YHR013C, strain ard1, hits give low values 0.0947 | locus YHR027C, strain rpn1, hits give low values 0.0594 | locus YHR030C, strain SLT2, hits give low values 0.0489 and 0.101 | locus YHR079C, strain IRE1 (second series), hits give low values 0.0562 | locus YHR079C, strain IRE1, hits give low values 0.107 | locus YHR094C, strain hxt1, hits give low values 0.0562 | locus YHR129C, strain ARP1, hits give low values 0.0564 | locus YHR142W, strain chs7, hits give low values 0.0716 | locus YHR200W, strain rpn10, hits give low values 0.0589 | locus YIL066C, strain RNR3, hits give low values 0.0491 | locus YIL073C, strain SPO22, hits give low values 0.114 | locus YIL125W, strain kgd1, hits give low values 0.0558 | locus YIR030C, strain dcg1, hits give low values 0.0576 | locus YJL092W, strain hpr5, hits give low values 0.0581 | locus YJL095W, strain BCK1 (second series), hits give low values 0.0549 | locus YJL095W, strain BCK1, hits give low values 0.0583 and 0.105 | locus YJL115W, strain asf1, hits give low values 0.0707 | locus YJL129C, strain trk1, hits give low values 0.0813 | locus YJL134W, strain LCB3, hits give low values 0.0474 | locus YJL154C, strain vps35, hits give low values 0.0577 | locus YJL164C, strain tpk1, hits give low values 0.0602 | locus YJL166W, strain qcr8, hits give low values 0.0579 | locus YJL168C, strain set2, hits give low values 0.0578 | locus YJL187C, strain SWE1 (second series), hits give low values 0.0445 | locus YJL187C, strain SWE1, hits give low values 0.0553 | locus YJR043C, strain POL32, hits give low values 0.0691 | locus YJR066W, strain TOR1, hits give low values 0.000656
